We go through 8 molecules from PubChem BioAssay (NCI).

Test systems include NCI-H23 lung; NCI-H226 lung; NCI-H322M lung; HOP-62 NSCLC; NCI-H460 lung; HOP-92 NSCLC; NCI-H522 lung; A549/ATCC NSCLC; 786-0 renal; COLO 205 colon; DU-145 prostate; K-562 leukemia; MALME-3M melanoma; MDA-MB-231 breast; RXF 393 renal; SF-268 CNS; SF-295 CNS; SF-539 CNS; UACC-257 melanoma; M14 melanoma.
What all share (test): NCI-60 one-dose screen, 48 h (100 = growth as untreated, 0 = no growth, -100 = all killed)
What all share (settings): 10 µM unless noted

This is part of a sample that, as a whole, favours compounds with a hit. Of some 83,000 tested, about 20% had one in any assay.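 Activity criterion: percent growth below 10, measured after cells in 96-well plates were exposed to a single compound concentration for 48 hours.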 Unmarked numbers belong to inactive results. The source made the active and inactive calls.

For `O=[N+]([O-])c1ccc(-c2nc(N(CCO)CCO)c3ccccc3n2)o1`, the growth in the test with NCI-H23 lung was -64.9% (active); in the test on NCI-H226 lung, -24.7% (active); with NCI-H322M lung, -31% (active); in the test with HOP-62 NSCLC it was -20.7% (active); in the test with NCI-H460 lung, -41.6% (active); in the test on HOP-92 NSCLC, -44.8% (active). Also, the growth in the test on NCI-H522 lung was -54% (active); in the test on A549/ATCC NSCLC, -0.496% (active); with 786-0 renal, -40.4% (active); in the test with COLO 205 colon it was -87.1% (active); in the test on DU-145 prostate, -22.8% (active); in the test on K-562 leukemia, 4.2% (active). The growth with MALME-3M melanoma is -74.5% (active); in the test on MDA-MB-231 breast it was -6.61% (active); with RXF 393 renal, -87.1% (active); in the test with SF-268 CNS, -16.2% (active); in the test with SF-295 CNS, -32.1% (active); with SF-539 CNS, -48.9% (active). Further, the growth in the test on UACC-257 melanoma was -36.3% (active); in the test with M14 melanoma, -90% (active).

For `CCOC(=O)C(=O)CC(=O)c1ccccc1`, the growth in the test on NCI-H23 lung was 95.4%; with NCI-H226 lung it was 86.6%; in the test on NCI-H322M lung it was 94.5%; in the test with HOP-62 NSCLC, 94.9%; with NCI-H460 lung, -12.5% (active); with HOP-92 NSCLC it was 79.6%. Further, the growth with NCI-H522 lung is 98.8%; in the test with A549/ATCC NSCLC, 96.5%; in the test on 786-0 renal, 103%; in the test with COLO 205 colon, 100%; in the test with DU-145 prostate it was 102%; in the test with K-562 leukemia, 118%. Also, the growth is 100% with MALME-3M melanoma; 92.9% in the test on MDA-MB-231 breast; 103% in the test on RXF 393 renal; 96.7% with SF-268 CNS; 104% in the test with SF-295 CNS; 100% in the test with SF-539 CNS. Also, the growth is 101% in the test on UACC-257 melanoma and 97.1% in the test on M14 melanoma.

As to `OCCc1ccc(Cl)cc1`, the growth was 104% in the test on NCI-H23 lung; 99.9% in the test on NCI-H226 lung; 101% in the test on NCI-H322M lung; 95.9% in the test on HOP-62 NSCLC; 109% with NCI-H460 lung; 105% in the test with HOP-92 NSCLC. Further, the growth in the test with NCI-H522 lung was 89.8%; with A549/ATCC NSCLC, 88.8%; in the test on 786-0 renal, 95.6%; in the test with COLO 205 colon, 109%; in the test with DU-145 prostate, 109%; in the test with K-562 leukemia, 99.9%. Also, the growth in the test on MALME-3M melanoma is 99.5%; in the test with MDA-MB-231 breast, 96.9%; in the test on RXF 393 renal, 112%; in the test with SF-268 CNS it was 99.9%; in the test with SF-295 CNS, 94.9%; in the test with SF-539 CNS it was 93.9%. The results for the growth in the test on UACC-257 melanoma and with M14 melanoma were 86.6% and 99.2%, respectively.

As to `CN(C)c1ccc(O)c2c1CC1CC3C(N(C)C)C(=O)C(C(N)=O)=C(O)C3(O)C(=O)C1=C2O` (stereo not given), the growth is 51.1% with NCI-H23 lung; 71% with NCI-H226 lung; 38.7% with NCI-H322M lung; 55% in the test with HOP-62 NSCLC; 29.1% with NCI-H460 lung; 21.7% with HOP-92 NSCLC. Further, the growth in the test on NCI-H522 lung was 35.6%; in the test on A549/ATCC NSCLC it was 21.3%; with 786-0 renal, 45.3%; with COLO 205 colon, 56.3%; with DU-145 prostate it was 49%; with K-562 leukemia, 45.2%. Further, the growth in the test with MALME-3M melanoma was 46.8%; with MDA-MB-231 breast, 66.3%; with RXF 393 renal, 46.3%; in the test with SF-268 CNS, 46.1%; with SF-295 CNS it was 11.8%; in the test with SF-539 CNS it was 41.6%. The growth in the test with UACC-257 melanoma was 48.4%; with M14 melanoma, 42.1%.

On to `Cc1ccc(O)c(N)c1`, for which the growth in the test on NCI-H23 lung was 121%; with NCI-H226 lung, 97%; in the test on NCI-H322M lung, 98.1%; in the test with HOP-62 NSCLC it was 132%; in the test with NCI-H460 lung it was 103%; with HOP-92 NSCLC, 126%. The growth is 70.6% in the test with NCI-H522 lung; 98.7% with A549/ATCC NSCLC; 115% in the test on 786-0 renal; 117% in the test on COLO 205 colon; 122% in the test on DU-145 prostate; 113% in the test on K-562 leukemia. Moreover, the growth in the test with MALME-3M melanoma was 103%; in the test with MDA-MB-231 breast, 92.8%; in the test with RXF 393 renal it was 117%; in the test with SF-268 CNS it was 112%; in the test with SF-295 CNS, 131%; with SF-539 CNS, 103%. Also, the growth is 111% with UACC-257 melanoma and 108% in the test on M14 melanoma.

For the molecule `Cc1cc2c(C(C)C)c(O)c(O)c(C=Nc3ccccc3[N+](=O)[O-])c2c(O)c1-c1c(C)cc2c(C(C)C)c(O)c(O)c(C=Nc3ccccc3[N+](=O)[O-])c2c1O`, the growth in the test with NCI-H23 lung is 71.4%; in the test on NCI-H226 lung it was 82.8%; with NCI-H322M lung, 89.2%; with HOP-62 NSCLC, 83.4%; in the test on NCI-H460 lung it was 87%; in the test with HOP-92 NSCLC, 61%. Moreover, the growth with NCI-H522 lung is 64.4%; in the test on A549/ATCC NSCLC it was 52%; in the test on 786-0 renal it was 96.1%; in the test on COLO 205 colon, 94.7%; in the test on DU-145 prostate it was 94.6%; with K-562 leukemia, 34.9%. The growth in the test on MALME-3M melanoma is 93.5%; in the test with MDA-MB-231 breast, 74.4%; with RXF 393 renal, 83.2%; in the test on SF-268 CNS, 73.5%; in the test on SF-295 CNS it was 82%; in the test with SF-539 CNS, 97.2%. In addition, the results for the growth in the test with UACC-257 melanoma and with M14 melanoma were 92.6% and 88%, respectively.

Consider `COc1ccc2c(Cl)cc(NC(=O)Nc3c(C)cccc3C)nc2c1`, for which the growth was 96.9% in the test on NCI-H23 lung; 4.58% (active) in the test with NCI-H226 lung; 54% with NCI-H322M lung; 6.88% (active) with HOP-62 NSCLC; 31.4% with NCI-H460 lung; 41.3% in the test with HOP-92 NSCLC. Also, the growth with NCI-H522 lung was 78.1%; in the test with A549/ATCC NSCLC it was 43.3%; in the test with 786-0 renal, 21%; in the test with COLO 205 colon, 58.7%; with DU-145 prostate, 82.6%; with K-562 leukemia it was 72.6%. Besides, the growth in the test with MALME-3M melanoma was -1.2% (active); in the test with MDA-MB-231 breast it was 62.7%; with RXF 393 renal, 36.3%; in the test on SF-268 CNS, 81.1%; in the test on SF-295 CNS, 0.445% (active); in the test with SF-539 CNS, 90.1%. For the same molecule, the figures for the growth with UACC-257 melanoma and in the test with M14 melanoma were 76.8% and 85.6%, respectively.

In the case of `CC(=O)N(C)N=Nc1ccc(C)cc1`, the growth with NCI-H23 lung is 95%; in the test with NCI-H226 lung it was 97.7%; in the test with NCI-H322M lung it was 92.3%; with HOP-62 NSCLC, 95.8%; in the test on NCI-H460 lung, 116%; in the test with HOP-92 NSCLC, 100%. In addition, the growth is 92.9% in the test on NCI-H522 lung; 113% with A549/ATCC NSCLC; 99.9% in the test with 786-0 renal; 115% in the test with COLO 205 colon; 107% in the test with DU-145 prostate; 105% in the test with K-562 leukemia. Moreover, the growth is 94.5% with MALME-3M melanoma; 102% in the test with MDA-MB-231 breast; 122% with RXF 393 renal; 91.3% in the test on SF-268 CNS; 101% in the test with SF-295 CNS; 101% in the test with SF-539 CNS. Besides, the growth in the test on UACC-257 melanoma is 101%; with M14 melanoma, 96.7%.
